Results: PubChem BioAssay (NCATS)
Inconclusive results are not listed. Active and inactive are the calls of the source. Calls follow the shape of the dose curve; as a rule, active = well fitted inhibition curve with a large enough effect; inconclusive = small, poorly fitted or top-dose-only effect; inactive = flat fitted curve, though single readings scatter. *1 amine or outer side, *2 acyl side, *3 side chain or, on linkers, in order; H or OH if unused. Where a SMILES comes first, the peptide text is derived from it. Bridges are numbered along the chain shown (N, C = ends). [ ]: non-standard residue; d: D form. The star is where a group is joined. pTerphenylCO(4''-OnC5H11) = CCCCCOc1ccc(-c2ccc(-c3ccc(C(=O)*)cc3)cc2)cc1; Orn(4R-OH,5R-OH) = O=C([C@H](C[C@@H](O)[C@@H](O)N[*:3])N[*:1])[*:2]; hTyr(3S-OH,4S-OH) = N[C@H](C(=O)O)[C@H](O)[C@@H](O)c1ccc(O)cc1; Pro(3S-OH,4S-Me) = C[C@H]1CN[C@H](C(=O)O)[C@H]1O; Hyp = O=C(O)[C@@H]1C[C@@H](O)CN1

How the values were obtained:
Assay in all cases: Cytotoxic Profiling of Annotated Libraries Using Quantitative High-Throughput Screening (AID 1296008); also: nearly all actives have a fitted effect of over 60% in size
Conditions in all cases: Five cell lines viability, CellTiter-Glo ATP luminescence, 48-72 h; max response: hits give low values
CRL-7250 = normal cell line; test system: CRL-7250
Method in brief: (§1)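 Compounds were pin-transferred onto cells and incubated 48 or 72 hr at 37 degree Celsius, 95% humidity. CellTiter-Glo was added, plates sat 10 min at room temperature, then ATP-coupled luminescence was imaged as the viability read-out.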

HaCat = test system: HaCat
Method in brief: as §1

KB-3-1 = test system: KB-3-1
Method in brief: as §1

NIH3T3 = test system: NIH3T3
Method in brief: as §1
% is scaled to controls: 0 for no effect and ±100 for the full control effect; potency is read from the fitted curve at half-maximal effect.

CN(C)C(=O)Nc1cccc(-c2ccc(N(C)C)cc2)c1
inactive: max response (CRL-7250) -5.4% | max response (HaCat) -0.332% | max response (KB-3-1) -4.8% | max response (NIH3T3) 3%

CCCCCOc1ccc(-c2ccc(-c3ccc(C(=O)N[C@H]4C[C@@H](O)[C@@H](O)NC(=O)[C@@H]5[C@@H](O)[C@@H](C)CN5C(=O)[C@H]([C@@H](C)O)NC(=O)[C@H]([C@H](O)[C@@H](O)c5ccc(O)cc5)NC(=O)[C@@H]5C[C@@H](O)CN5C(=O)[C@H]([C@@H](C)O)NC4=O)cc3)cc2)cc1 ({pTerphenylCO(4''-OnC5H11)}-[Orn(4R-OH,5R-OH)]T[Hyp][hTyr(3S-OH,4S-OH)]T[Pro(3S-OH,4S-Me)]; lactam 1-C)
inactive: max response (CRL-7250) 4.73% | max response (HaCat) 3.64% | outcome (KB-3-1) | max response (NIH3T3) -1.62%

COC(=O)CC[C@@H](C)C1CCC2C3CCC4C[C@H](OC(C)=O)CCC4(C)C3C[C@H](O)C21C (some centres undefined)
inactive: max response (CRL-7250) -0.684% | max response (HaCat) -5.91% | max response (KB-3-1) 9.49% | outcome (NIH3T3)

C/C(=C\CCC(C)C1=CCC2(C)OC3=C(CC12)C(=O)C(O)CC3)CO (centres undefined)
inactive: max response (CRL-7250) -17.6% | max response (HaCat) -38% | max response (KB-3-1) -18.5% | max response (NIH3T3) -0.114%

N#Cc1cc(C2=Nc3ccc(Br)cc3NC(=O)C2)ccn1
inactive: max response (CRL-7250) -3.76% | max response (HaCat) 4.97% | max response (KB-3-1) 4.39% | outcome (NIH3T3)

O=C(N[C@H]1CCN(C(=O)c2cc(C(F)(F)F)cc(C(F)(F)F)c2)[C@H](Cc2ccc(Cl)cc2)C1)c1ccnc2ccccc12
inactive: max response (CRL-7250) 0.275% | max response (HaCat) -2.45% | max response (KB-3-1) -7.03% | outcome (NIH3T3)

COc1ccc(Sc2ccc(NC(=O)c3ccccc3Cl)cc2C#N)cc1
inactive: max response (CRL-7250) -14.2% | max response (HaCat) -11.3% | max response (KB-3-1) -1.86% | max response (NIH3T3) -6.24%

CC(=O)O[C@H]1C[C@@](O)(C(C)C)[C@@H]2[C@@H](OC(=O)c3ccc(O)cc3)CC(C)=CC[C@@]12C
inactive: max response (CRL-7250) 3.65% | max response (HaCat) -1.16% | max response (KB-3-1) 6.43% | max response (NIH3T3) -25.3%

CC(=O)OC/C(=C/C(=O)O)CC[C@@H]1C(C=O)=CC[C@@H]2C(C)(C)CCC[C@@]12C
inactive: max response (CRL-7250) 4.87% | max response (HaCat) 3.05% | max response (KB-3-1) 3.67% | max response (NIH3T3) 3.58%

Cc1cc(F)ccc1-c1nc(NCCN=C(N)NC#N)nc2c1ccc(=O)n2-c1c(F)cccc1F
inactive: max response (CRL-7250) 1.44% | max response (HaCat) 4.96% | max response (KB-3-1) 0.209% | max response (NIH3T3) 4.3%

O=C(CSc1nc2ccccc2c(=O)n1-c1ccccc1)Nc1ccc2c(c1)CCC2
inactive: max response (CRL-7250) 1.59% | max response (HaCat) -10.2% | outcome (KB-3-1) | max response (NIH3T3) -0.829%

CC(C)(CNC(=O)c1cccc(-c2noc(C(F)(F)F)n2)c1)c1coc(-c2ccccc2)n1
inactive: max response (CRL-7250) 1.16% | max response (HaCat) -1.63% | max response (KB-3-1) -6.73% | max response (NIH3T3) 4.1%

O=C(COc1ccc(C(=O)c2ccccc2)cc1)NC1CCN(Cc2ccccc2)CC1
inactive: max response (HaCat) -11.4% | max response (KB-3-1) -23% | max response (NIH3T3) -2.94%
active: Potency (CRL-7250) 8200 nM

CC(C)c1noc(C2CCN(c3ncnc(Nc4ccc(S(C)(=O)=O)cc4F)c3[N+](=O)[O-])CC2)n1
inactive: max response (CRL-7250) -0.282% | max response (HaCat) 1.98% | max response (KB-3-1) -4.1% | max response (NIH3T3) -23.4%

COc1cc(/C=N\NC(=O)c2ccc3c(c2)OCO3)ccc1OCc1ccccc1
inactive: max response (CRL-7250) 3.71% | max response (HaCat) -3.21% | max response (KB-3-1) -9.36% | max response (NIH3T3) 0.687%

COC(=O)c1ccc(N2CCN(C)CC2)c(NC(=O)c2cccc(OC)c2)c1
inactive: max response (CRL-7250) -14.2% | max response (HaCat) -1.79% | max response (KB-3-1) -6.24% | max response (NIH3T3) 3.28%

CN1CCc2cc3c(cc2C(=O)Cc2cc4c(cc2C1)OCO4)OCO3
inactive: outcome (CRL-7250) | max response (HaCat) -8.11% | outcome (KB-3-1) | outcome (NIH3T3)

O=C(Nc1ccccc1C(=O)NC1CCCCNC1=O)c1cc2ccccc2s1 (centres undefined)
inactive: outcome (CRL-7250) | max response (HaCat) 4.7% | max response (KB-3-1) -2.87% | max response (NIH3T3) 4.3%

COc1cc(NC(=O)c2cc(C3CC3)on2)c(OC)cc1Cl
inactive: max response (CRL-7250) -0.243% | max response (HaCat) -5.44% | max response (KB-3-1) 7.13% | max response (NIH3T3) -5.84%

COc1ccc(C2Oc3c(OC)cc(CCCO)cc3C2COC2OC(CO)C(O)C(O)C2O)cc1OC (centres undefined)
inactive: outcome (CRL-7250) | max response (HaCat) 1.52% | max response (KB-3-1) -12.2% | max response (NIH3T3) -1.06%

CC(C)=CCCC1(C)C2CCC1(C)C(O)C2 (centres undefined)
inactive: max response (CRL-7250) -2.07% | max response (HaCat) -23% | max response (KB-3-1) -23.6% | max response (NIH3T3) 0.907%

Cc1[nH]c2ccccc2c1CCNCc1ccc(/C=C/C(=O)NO)cc1
active: Potency (CRL-7250) 517 nM | Potency (HaCat) 184 nM | Potency (KB-3-1) 82 nM | Potency (NIH3T3) 366 nM

COc1ccc(NC(=O)C2C[C@H](C)CC[C@H]2C(C)C)cc1 (some centres undefined)
inactive: outcome (CRL-7250) | max response (HaCat) -2.17% | outcome (KB-3-1) | max response (NIH3T3) -6.73%

C=C(C)C(=O)O[C@H]1[C@H]2C(=C)C(=O)O[C@@H]2/C=C(\CO)CC/C=C(/C=O)[C@@H]1O
inactive: max response (CRL-7250) -17.3% | max response (HaCat) -13.6% | outcome (KB-3-1) | max response (NIH3T3) -6.9%

CC(C)n1c(=O)c(C(=O)NC2CC3CCC(C2)N3C[C@@H](O)CN(C)S(C)(=O)=O)cc2ccccc21 (some centres undefined)
inactive: max response (CRL-7250) -15.6% | max response (HaCat) -16.2% | max response (KB-3-1) -11.4% | max response (NIH3T3) -22.5%

Nc1nc2c(cnn2CCCc2ccc(O)cc2)c2nc(-c3ccco3)nn12
inactive: outcome (CRL-7250) | max response (HaCat) -2.77% | max response (KB-3-1) 8.63% | max response (NIH3T3) 3.84%

COc1c(C(C)C)c(O)c(O)c2c1C(OC)[C@H]1OC(=O)[C@@]23CCCC(C)(C)[C@H]13 (some centres undefined)
inactive: outcome (CRL-7250) | max response (HaCat) -9.13% | outcome (KB-3-1) | max response (NIH3T3) -6.75%

COc1ccc(C2(N(C)C(=O)c3ccc(NC(=O)c4ccco4)cc3)CCOCC2)cc1
inactive: max response (CRL-7250) -25.1% | max response (HaCat) -27.5% | max response (KB-3-1) -3.65% | max response (NIH3T3) -15.7%

C/C=C/C=C/C=C/C(=O)O[C@@H]1C=C(CO)C(O)(C(=O)OC)[C@@]2(C)CCCC(C)(C)C12 (some centres undefined)
inactive: max response (CRL-7250) -4.29% | max response (HaCat) 2.7% | max response (KB-3-1) -3.74% | max response (NIH3T3) 4.09%

C=C1CCC2[C@](C)(CCC[C@@]2(C)C=O)[C@H]1CC/C(C)=C/CO (some centres undefined)
inactive: max response (CRL-7250) 2.68% | max response (HaCat) 2.96% | outcome (KB-3-1) | max response (NIH3T3) 1.76%

OC1(CN2CCC(COc3noc4cccc(O[C@@H]5CCOC5)c34)CC2)CCOCC1
inactive: max response (CRL-7250) -0.0295% | max response (HaCat) -23.1% | max response (KB-3-1) 2.03% | max response (NIH3T3) -22.8%

Cc1cc(OCCCS(C)(=O)=O)cc(C)c1-c1cccc(COc2ccc3c(c2)OCC3CC(=O)O)c1 (centres undefined)
inactive: max response (CRL-7250) -4.99% | max response (HaCat) 0.974% | max response (KB-3-1) -3.22% | outcome (NIH3T3)

C[C@@H]1C[C@H](C)CN(CCC(=O)Nc2ccc(Br)cc2)C1
inactive: max response (CRL-7250) -5.34% | max response (HaCat) -4.42% | max response (KB-3-1) -13.7% | max response (NIH3T3) -17.9%

C/C=C(\C)C(=O)OC1C(C)C2(O)C(C=C(CO)CC3(O)C(=O)C(C)=CC32)C2C(C)(C)C12OC(C)=O (centres undefined)
inactive: max response (CRL-7250) -19.7% | max response (HaCat) -5.6% | max response (KB-3-1) 3.13% | max response (NIH3T3) -6.06%

COc1ccccc1N1CCN(CC(C(=O)NC(C)(C)C)c2ccccc2)CC1 (centres undefined)
inactive: outcome (CRL-7250) | max response (HaCat) -3.82% | max response (KB-3-1) 7.33% | outcome (NIH3T3)

COc1cc(OC)c2c(=O)[nH]c(-c3cc(C)c(OCCO)c(C)c3)nc2c1
inactive: max response (CRL-7250) -10.3% | max response (HaCat) 1.79% | outcome (KB-3-1) | max response (NIH3T3) -22%

COc1cc(N(C)CCN(C)C)c(N)cc1Nc1nccc(-c2cn(C)c3ccccc23)n1
inactive: max response (CRL-7250) -5.14% | max response (HaCat) -1.2% | max response (KB-3-1) -6.79% | outcome (NIH3T3)

Cn1ncnc1[C@@H]1c2n[nH]c(=O)c3cc(F)cc(c23)N[C@H]1c1ccc(F)cc1
inactive: max response (CRL-7250) -10.4% | max response (HaCat) -18% | outcome (KB-3-1) | max response (NIH3T3) -15%

C=C[C@H](/C=C\c1ccc(O)cc1)c1ccc(O)cc1
inactive: max response (CRL-7250) -3.27% | max response (HaCat) 1.54% | max response (KB-3-1) -11.7% | outcome (NIH3T3)

CC(=O)NCc1cccc(OC[C@@H](O)CNCCc2ccc(NS(=O)(=O)c3ccccc3)cc2)c1
inactive: max response (CRL-7250) -6.68% | max response (HaCat) -3.13% | max response (KB-3-1) -5.62% | outcome (NIH3T3)

CC#C[C@@H](CC(=O)O)c1ccc(OCc2ccc(CN3CCC4(C=Cc5ccccc54)CC3)s2)cc1
inactive: outcome (CRL-7250) | max response (HaCat) 1.71% | max response (KB-3-1) -9.33% | outcome (NIH3T3)

Cc1nc(N2CCN(C(=O)c3ccco3)CC2)c2c3c(sc2n1)CCCC3
inactive: max response (CRL-7250) -5.8% | max response (HaCat) 1.01% | max response (KB-3-1) -12.8% | max response (NIH3T3) 1.1%

c1cc(-c2cnn3cc(-c4ccc(N5CCNCC5)cc4)cnc23)c2cccnc2c1
active: Potency (KB-3-1) 4110 nM
inactive: outcome (CRL-7250) | max response (HaCat) 0.937% | max response (NIH3T3) -2.87%

CCC(CC)(NC(=O)C(C)C)C(=O)N[C@@H](CCCN=C(N)N)C(=O)NC1(C(=O)NC(c2ccc(F)cc2)c2ccc(F)cc2)CCCC1
inactive: max response (CRL-7250) 2.72% | max response (HaCat) -3.8% | max response (KB-3-1) 7.28% | max response (NIH3T3) -2.32%

CNCc1cc(-c2ccccc2F)n(S(=O)(=O)c2cccnc2)c1
inactive: max response (CRL-7250) -3.13% | max response (HaCat) -5.62% | max response (KB-3-1) -0.384% | max response (NIH3T3) 0.556%

CC1=CC2/C=C(\C)CCC(O)C(=O)C(O)CC(=O)C23C(=O)NC(CC(C)C)C3C1C (centres undefined)
inactive: outcome (CRL-7250) | max response (HaCat) -78.4% | max response (KB-3-1) 2.51% | max response (NIH3T3) -27%
